Results as given in PubChem BioAssay (NCI).
About 79,000 compounds went through this panel and 15% of them were active in at least one assay; those are over-represented in the sample as a whole. Values without a mark were called inactive. Calls of active or inactive are those of the source. No stated cut-off is given here; in the data, active means growth inhibition above about 70%; inactive means the rest.

How the values were obtained:
[1] = NCI Yeast Anticancer Drug Screen. Data for the rad50 strain (AID 155);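 further: 0% = growth of vehicle-only cultures of the same strain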; conditions: S. cerevisiae rad50 strain growth inhibition, stronger effect = higher value
Summary of the method: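 Genetically altered yeast (DNA repair pathway); compound treatment; growth inhibition vs vehicle ctrl.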

[2] = NCI Yeast Anticancer Drug Screen. Data for the mec2-1 strain (AID 157); conditions: S. cerevisiae mec2-1 strain, stronger effect = higher value
Summary of the method: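 Mutant yeast (mec2-1) grown with compound; growth inhibition relative to vehicle control reported.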

[3] = NCI Yeast Anticancer Drug Screen. Data for the sgs1 mgt1 strain (AID 161);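 further: 0% = growth of cultures given vehicle only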; conditions: S. cerevisiae sgs1 mgt1 strain, stronger effect = higher value
Summary of the method: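 Percent growth inhibition was derived by comparing compound-exposed mutant yeast with vehicle-exposed cultures. The strain carries alterations in DNA damage repair.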

[4] = NCI Yeast Anticancer Drug Screen. Data for the cln2 rad14 strain (AID 165);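 further: 0% = growth equal to vehicle treated cultures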; conditions: S. cerevisiae cln2 rad14 strain, stronger effect = higher value
Summary of the method: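 Readout is yeast growth inhibition versus vehicle-treated controls, using a strain with cln2 and rad14 alterations exposed to compound.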

[5] = NCI Yeast Anticancer Drug Screen. Data for the bub3 strain (AID 167); conditions: S. cerevisiae bub3 mutant strain, stronger effect = higher value
Summary of the method: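 Yeast carrying a defined mutation is treated with each compound, and growth is compared with that of vehicle-exposed cells to give inhibition.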

[6] = NCI Yeast Anticancer Drug Screen. Data for the mlh1 rad18 strain (AID 175); conditions: S. cerevisiae mlh1 rad18 strain growth inhibition, stronger effect = higher value
Summary of the method: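 Genetically defined yeast (DNA repair-deficient) exposed to compounds; growth inhibition determined relative to vehicle.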

[7] = at 5.0 µM (retest, dose inferred, filed as 0.5)
[8] = at 50.0 µM (retest, dose inferred, filed as 5.0)

Structure (SMILES) | growth inhibition [1, 7] [%] | growth inhibition [1, 8] | growth inhibition ([1]; at 50.0 µM) | growth inhibition [2, 7] [%] | growth inhibition [2, 8] | growth inhibition ([2]; at 50.0 µM) | growth inhibition [3, 7] [%] | growth inhibition [3, 8] | growth inhibition ([3]; at 50.0 µM) | growth inhibition [4, 7] [%] | growth inhibition [4, 8] | growth inhibition ([4]; at 50.0 µM) | growth inhibition [5, 7] [%] | growth inhibition [5, 8] | growth inhibition ([5]; at 50.0 µM) | growth inhibition [6, 7] [%] | growth inhibition [6, 8] | growth inhibition ([6]; at 50.0 µM)
O=[N+]([O-])c1cc(C(F)(F)F)cc([N+](=O)[O-])c1N1CCCC(n2cccc2)C1 (stereo not given) | -11 | 21% | 34.6% | -6 | 19% | 45.8% | -4 | 26% | 58.3% | 7 | 28% | 34.1% | -9 | 55% | 71.2% (active) | 1 | 33% | 47.9%
C[P+](c1ccccc1)(c1ccc(Cl)cc1)c1ccc(Cl)cc1 | -26 | 72% (active) | 50.6% | -3 | 28% | 28.7% | 0 | 81% (active) | 71.9% (active) | -3 | 1% | -39.3% | -1 | 75% (active) | 69.5% | 12 | 59% | 46.9%
CC(NNC(=S)NCc1ccccc1)c1cc2ccccc2cn1 (stereo not given) | 12 | 88% (active) | 82.2% (active) | 9 | 93% (active) | 80.8% (active) | 14 | 91% (active) | 86.9% (active) | 3 | 79% (active) | 80% (active) | 11 | 93% (active) | 83.7% (active) | 19 | 93% (active) | 89.7% (active)
C=CCOc1ccccc1C(OCC)OCC | 8 | 74% (active) | 46.5% | 7 | 35% | 23.3% | 8 | 76% (active) | 52.6% | 11 | 32% | 7.75% | 7 | 81% (active) | 30.2% | 0 | 87% (active) | 43.8%
CCOc1cnn(-c2ccccc2)c(=O)c1SCc1ccc(Cl)c(Cl)c1 | -4 | 27% | 37.5% | -3 | 56% | 8.95% | 2 | 73% (active) | 65.8% | -11 | 44% | 53.1% | 4 | 82% (active) | 40.3% | -4 | 56% | 32.4%
COC(=O)C1=C(C)NC(C)=C(C(=O)OC)C1c1ccc(NCc2ccccc2)c([N+](=O)[O-])c1 | 4 | 59% | 16.9% | 0 | 53% | 3.65% | -1 | 73% (active) | 12.3% | 0 | 74% (active) | 0.55% | 1 | 68% | 6.45% | 0 | 71% (active) | 40.1%
OC1CC2CCC(C1)N2CCCN1c2ccccc2Sc2ccc(Cl)cc21 (stereo not given) | 12 | 99% (active) | 99% (active) | 13 | 80% (active) | 97.2% (active) | -4 | 61% | 99.1% (active) | -23 | 74% (active) | 97.5% (active) | -20 | 97% (active) | 99.2% (active) | 10 | 97% (active) | 94.4% (active)
CC(CC(C)[C@H]1CCC2[C@H]3C(CC(=O)[C@@]21C)[C@@]1(C)CCC(O)C[C@H]1C[C@@H]3O)C(=O)O (stereo not given in full) | -1 | 99% (active) | 98.3% (active) | 1 | 99% (active) | 98.5% (active) | -1 | 98% (active) | 98.8% (active) | -4 | 99% (active) | 96.8% (active) | -4 | 98% (active) | 99% (active) | 10 | 99% (active) | 98.2% (active)
CN(C)CC1CCCCCC(Br)C1=O (stereo not given) | 18 | 78% (active) | 63.9% | 14 | 80% (active) | 70.2% (active) | 11 | 92% (active) | 84% (active) | 12 | 69% | 91.5% (active) | -7 | 21% | 7.05% | 55 | 96% (active) | 91% (active)
O=S(=O)(CC(Br)CCl)c1ccccc1 (stereo not given) | 2 | 72% (active) | 15.1% | 2 | 55% | 31.3% | -1 | 46% | 40.5% | 4 | 17% | -62.6% | 5 | 38% | 54.8% | 13 | 76% (active) | 57%
